PubChem BioAssay (Tox21)
Values without a mark were called inactive. Records with an inconclusive call do not appear. A call without a number means that no potency is given here. Calls of active or inactive are those of the source. The call rests on the fitted dose curve; in most records, active means well fitted curve in the direction sought with a large enough effect in the repeat runs; inconclusive means weak or mixed curves; inactive means no such curve, though single readings can be large; an effect the other way counts as inactive or inconclusive.

Experiments:
[1] = Human pregnane X receptor (PXR) small molecule agonists, qHTS cell viability counter screen (AID 1346977); further: nearly all actives have a fitted effect of over 50% in size; further: potency means the concentration at half of the fitted maximal effect
Summary of the method: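 Tox21 qHTS format; PXR-Luc HepG2, 2,000/well, charcoal-stripped FBS 5%. Cpd exposure 24hr. Read: CellTiter-Fluor fluorescence, multiplexed with luciferase.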

[2] = Caspase-3/7 induction in CHO-K1 cells by small molecules, qHTS cell viability counter screen (AID 1346979); further: nearly all actives have a fitted effect of over 35% in size; further: potency means the concentration at half of the fitted maximal effect
Summary of the method: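 CellTiter-Fluor viability check, qHTS format: wild-type CHO-K1, 16hr compound treatment, 1hr reagent incubation, fluorescence read.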

[3] = Caspase-3/7 induction in CHO-K1 cells by small molecules, qHTS assay (AID 1346980); further: nearly all actives have a fitted effect of over 15% in size; further: potency means the concentration at half of the fitted maximal effect
Summary of the method: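 Luminescent Caspase-Glo 3/7 read (30min, room temperature) quantified apoptosis induction. Cells were wild-type CHO-K1, treated with compound for 17hr at 37 C and 5% CO2.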

[4] = Caspase-3/7 induction in HepG2 cells by small molecules, qHTS cell viability counter screen (AID 1346981); further: nearly all actives have a fitted effect of over 30% in size; further: potency means the concentration at half of the fitted maximal effect
Summary of the method: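 In this quantitative HTS counter screen, compounds delivered in DMSO were left on unmodified HepG2 cells for 16 hr at 37 C. Viability was then determined fluorometrically with CellTiter-Fluor, in parallel with caspase-3/7 induction in the same wells.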

[5] = target: Nuclear receptor subfamily 1 group I member 2 (Rattus norvegicus) (UniProt Q9R1A7); assay: Rat pregnane X receptor (rPXR) activation by small molecules, qHTS assay (AID 1346983); conditions: rPXR luciferase reporter cells, One-Glo luminescence, 24 h; max activation: stronger effect = higher value; further: nearly all actives have a fitted effect of over 20% in size; further: potency means the concentration at half of the fitted maximal effect
Sequence of Nuclear receptor subfamily 1 group I member 2 (Rattus norvegicus) (Q9R1A7 whole entry, looked up): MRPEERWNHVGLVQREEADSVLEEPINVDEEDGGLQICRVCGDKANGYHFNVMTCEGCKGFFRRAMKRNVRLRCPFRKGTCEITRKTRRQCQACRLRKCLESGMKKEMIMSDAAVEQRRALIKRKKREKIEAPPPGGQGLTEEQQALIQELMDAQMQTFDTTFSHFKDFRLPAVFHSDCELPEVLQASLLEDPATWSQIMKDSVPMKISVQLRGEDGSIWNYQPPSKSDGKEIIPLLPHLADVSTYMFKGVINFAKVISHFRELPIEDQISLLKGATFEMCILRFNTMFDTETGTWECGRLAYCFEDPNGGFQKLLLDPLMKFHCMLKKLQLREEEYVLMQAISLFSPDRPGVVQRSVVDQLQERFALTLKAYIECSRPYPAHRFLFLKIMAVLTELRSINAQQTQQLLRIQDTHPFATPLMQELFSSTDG
Summary of the method: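 Luminescent readout (One-Glo luciferase, 30 min room temperature) followed 24 hr compound treatment at 37 C of rPXR cells plated 2,000 per well and preincubated 5hr; qHTS format with compounds delivered in DMSO.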

[6] = target: Nuclear receptor subfamily 1 group I member 2 (Homo sapiens) (UniProt O75469); assay: CYP3A4 induction through human pregnane X receptor (PXR) by small molecules, qHTS assay (AID 1346984); further: nearly all actives have a fitted effect of over 40% in size
Sequence of Nuclear receptor subfamily 1 group I member 2 (Homo sapiens) (O75469 whole entry, looked up): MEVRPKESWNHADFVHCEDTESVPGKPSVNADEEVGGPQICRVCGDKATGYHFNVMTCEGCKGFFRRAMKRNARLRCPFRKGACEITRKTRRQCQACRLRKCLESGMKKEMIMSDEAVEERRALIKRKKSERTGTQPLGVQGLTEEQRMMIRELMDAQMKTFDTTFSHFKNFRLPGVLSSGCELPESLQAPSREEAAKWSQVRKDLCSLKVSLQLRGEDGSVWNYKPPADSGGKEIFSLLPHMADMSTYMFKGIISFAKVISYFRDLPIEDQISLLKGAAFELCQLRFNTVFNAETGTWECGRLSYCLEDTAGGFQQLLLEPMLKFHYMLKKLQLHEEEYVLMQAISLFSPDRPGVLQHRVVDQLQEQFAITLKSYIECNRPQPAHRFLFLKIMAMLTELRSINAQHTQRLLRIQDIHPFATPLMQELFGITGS
Summary of the method: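 Induction measured in HepG2-based DPX-2 cells co-expressing human PXR and a CYP3A4 promoter-driven luciferase. After a 24-hour compound exposure, cells received CYP3A4 luciferin substrate at 3uM final for 3 hours, and light output was then recorded.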

[7] = target: Nuclear receptor subfamily 1 group I member 2 (Homo sapiens) (UniProt O75469); assay: Human pregnane X receptor (PXR) activation by small molecules, qHTS assay (AID 1346985); further: nearly all actives have a fitted effect of over 40% in size; further: potency means the concentration at half of the fitted maximal effect
Summary of the method: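 DPX-2 cells (HepG2 co-transfected with a PXR response element and a CYP3A4-promoter luciferase construct) were seeded at 2,000 per well, rested 5 hr at 37C, then exposed to DMSO-dissolved compounds for 24 hr. Activation was read as luciferase luminescence.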

[8] = Caspase-3/7 induction in HepG2 cells by small molecules, qHTS assay (AID 1346978); further: nearly all actives have a fitted effect of over 15% in size; further: potency means the concentration at half of the fitted maximal effect
Summary of the method: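 Caspase-3/7 induction was measured by Caspase-Glo 3/7 luminescence (30 min, room temperature) after a 17 hr compound exposure of wild-type HepG2 cells seeded at 2,000 per well and pre-incubated 5 hr.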

[9] = target: Nuclear receptor subfamily 1 group I member 2 (Homo sapiens) (UniProt O75469); assay: Human pregnane X receptor (PXR) small molecule agonists, qHTS assay (AID 1346982); further: nearly all actives have a fitted effect of over 35% in size; further: potency means the concentration at half of the fitted maximal effect
Summary of the method: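 Reporter HepG2 cells expressing PXR-Luc are cultured in charcoal-stripped FBS (5%), treated with compounds for 24 hr at 37 C, and assayed by ONE-Glo luminescence after 30 min at room temperature.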

SMILES	Potency [1]	Potency [2]	Potency [3]	Potency [4]	max activation [5] [%]	Potency [6]	Potency [7]	Potency [8]	Potency [9]	Potency [5]
COc1ccccc1N1CCN(CCCCNC(=O)c2ccc(-c3ccc(C(C)=O)cc3)cc2)CC1	inactive	inactive	inactive	inactive	-3.31	inactive	inactive	–	–	–
CCOc1ccc(Cc2nccc3cc(OCC)c(OCC)cc23)cc1OCC	26.6 µM (active)	11.9 µM (active)	inactive	29.8 µM (active)	-4.93	–	–	inactive	3.35 µM (active)	–
Cc1cc2c(OCC(CNC(C)(C)C)OC(=O)c3ccccc3)cccc2[nH]1 (stereo unspecified)	inactive	inactive	inactive	inactive	-3.65	inactive	inactive	inactive	inactive	–
CCCCN(CCCC)C(C(N)=O)c1ccc(OC)cc1 (stereo unspecified)	inactive	inactive	inactive	inactive	–	–	–	inactive	11.9 µM (active)	–
O=c1[nH]c2ccc(Cl)cc2o1	inactive	–	inactive	inactive	–	–	–	inactive	–	–
C=CC(=O)[O-].C=CC(=O)[O-].[Zn+2]	inactive	inactive	inactive	inactive	–	–	–	–	inactive	–
Clc1ccc(Nc2nnc(Cc3ccncc3)c3ccccc23)cc1	–	–	inactive	–	1.3	inactive	3.98 µM (active)	–	29.8 µM (active)	–
CC(=O)c1cc2ccccc2s1	inactive	–	inactive	inactive	–	–	–	–	inactive	–
O=[N+]([O-])c1ccc(O/N=C/c2cc(Br)c(O)c(Br)c2)c([N+](=O)[O-])c1	–	15.3 µM (active)	inactive	27.2 µM (active)	–	–	–	inactive	–	–
C[C@@H](CN(C)C)CN1c2ccccc2Sc2ccccc21	–	–	inactive	inactive	–	–	inactive	inactive	–	–
CC(C)Nc1cccnc1N1CCN(C(=O)c2cc3cc(NS(C)(=O)=O)ccc3[nH]2)CC1	–	inactive	inactive	inactive	0.79	inactive	inactive	inactive	inactive	–
COc1ccccc1N1CCN(CC(O)COc2cccc3ccccc23)CC1 (stereo unspecified)	–	–	inactive	–	–	–	–	inactive	–	–
CC(CC1c2ccccc2CCc2ccccc21)CN(C)C (stereo unspecified)	–	–	inactive	–	–	–	–	inactive	–	–
CCCCCC#CC(=O)OC	inactive	inactive	inactive	inactive	–	–	–	–	inactive	–
O=[N+]([O-])c1cc(C2CCCCC2)c(O)c([N+](=O)[O-])c1	4.31 µM (active)	7.67 µM (active)	inactive	15.3 µM (active)	–	–	–	inactive	8.61 µM (active)	–
COc1cc(Nc2c(C#N)cnc3cc(OCCCN4CCN(C)CC4)c(OC)cc23)c(Cl)cc1Cl	–	29.8 µM (active)	inactive	13.3 µM (active)	–	–	–	11.9 µM (active)	–	–

SMILES	Potency [1]	Potency [2]	Potency [3]	Potency [4]	max activation [5] [%]	Potency [6]	Potency [7]	Potency [8]	Potency [9]	Potency [5]
O=C1Cc2ccccc2N1c1c(Cl)cccc1Cl	inactive	–	inactive	–	–	–	–	inactive	9.69 µM (active)	–
CCOC(=O)c1ccc(O)c(O)c1	–	inactive	inactive	inactive	–	–	–	inactive	inactive	–
Cc1[nH]cnc1CN1CCc2c(c3ccccc3n2C)C1=O	inactive	inactive	inactive	inactive	1.25	inactive	inactive	inactive	inactive	–
CCC(=O)C1CC(C(C)C)CC=C1C (stereo unspecified)	inactive	inactive	inactive	–	–	–	–	–	30.6 µM (active)	–
CC(=O)OCC(=O)NCCCOc1cccc(CN2CCCCC2)c1	–	inactive	inactive	inactive	-1.53	inactive	inactive	inactive	inactive	–
COc1ccccc1NC(=O)c1cc2ccccc2cc1O	–	–	inactive	inactive	–	–	–	inactive	24.3 µM (active)	–
Cc1cc(C)c(N)cc1C	–	inactive	inactive	inactive	–	–	–	inactive	–	–
CCCCOc1ccc(OCCCN2CCOCC2)cc1	–	inactive	inactive	inactive	-1.82	inactive	inactive	inactive	21.1 µM (active)	–
CC1(C)O[C@@H]2C[C@H]3[C@@H]4C[C@H](F)C5=CC(=O)C=C[C@]5(C)[C@H]4[C@@H](O)C[C@]3(C)[C@]2(C(=O)CO)O1	inactive	inactive	inactive	inactive	–	inactive	inactive	inactive	–	8.91 µM (active)
CCCCC(CC)COP(=O)(O)O (stereo unspecified)	inactive	inactive	inactive	inactive	–	–	–	inactive	inactive	–
CCOc1ccccc1O[C@H](c1ccccc1)[C@H]1CNCCO1	–	inactive	inactive	inactive	-0.272	inactive	22.4 µM (active)	inactive	inactive	–
O=c1c(O)c(-c2ccc(O)cc2)oc2cc(O)cc(O)c12	–	60.9 µM (active)	inactive	60.9 µM (active)	–	–	–	inactive	–	–
CCOc1cccc(-n2cc(C(=O)N3CCN(c4cc(C(=O)O)c5ccccc5c4)CC3)nc2-c2ccc(C)cc2)c1	–	58.3 µM (active)	58.3 µM (active)	inactive	–	–	–	inactive	–	–
O=C(O)CCC(=O)C(=O)O	inactive	inactive	inactive	inactive	-0.816	inactive	inactive	–	inactive	–
O=C1NCCN1CCO	inactive	inactive	inactive	inactive	–	–	–	–	inactive	–
